Test [1] is described as follows: cAMP Responsive Elements (CRE) small molecule antagonists, cell-based qHTS assay: qHTS cell viability counter screen (AID 2060913). Further: nearly all actives have a fitted effect of over 40% in size. The procedure, abridged: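 Cytotoxicity read in the same wells as the CRE-bla HEK293T antagonist assay: after 3 h compound with 0.25 uM NKH477 final and 2 h beta-lactamase substrate, CellTiter-Glo luminescence measured.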
In general terms: qHTS replaces the single test concentration by a dilution series.

Test [2] is described as follows: cAMP Responsive Elements (CRE) small molecule agonists, cell-based qHTS assay: qHTS cell viability counter screen (AID 2060914). Further: nearly all actives have a fitted effect of over 50% in size. The method, boiled down: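 Cells are seeded and incubated 18 h, treated with compounds in DMSO for 3 h, read for the bla reporter, then given CellTiter-Glo; luminescence is measured after 30 min at room temperature.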

Results filed as inconclusive are left out. Unmarked numbers belong to inactive results. The source made the active and inactive calls. The call rests on the fitted dose curve; in most records, active means well fitted cell-killing curve with a large enough effect in the repeat runs; inconclusive means weak or mixed curves, or effect the other way; inactive means flat fitted curve, though single readings scatter.
On the % scale 0 is the no-effect control and ±100 the full control effect; potency means the concentration at half of the fitted maximal effect.

As for `O=C1Nc2ccc(Cl)cc2C(c2ccccc2)=NC1O` (configuration not stated), the Potency entry in test [1] and in test [2] was “inactive” in each case.

Take `CC1CC(=O)O1` (configuration not stated): the Potency entry in test [1] and in test [2] was “inactive” each time.

Take `CC(=O)c1cc(C(C)(C)C)cc2c1CCC2(C)C`: the Potency entry in test [1] and in test [2] was “inactive” throughout.

On to `CCCCOP(=O)(O)OCCCC`, for which the Potency result in test [1] and in test [2] was “inactive” each time.

As for `O=C(N[C@H]1CN2CCC1CC2)c1cc2ccoc2cn1`, the Potency entry in test [1] and in test [2] was “inactive” throughout.

Turning to `Oc1cc(Cl)cc(Cl)c1`, the Potency entry in test [1] and in test [2] was “inactive” throughout.

For `CCC(OC(C)=O)C(CC(C)NC)(c1ccccc1)c1ccccc1` (configuration not stated), the Potency entry in test [1] and in test [2] was “inactive” each time.

Take `CCOC(=O)Cc1ccccc1`: the Potency result in test [1] and in test [2] was “inactive” each time.

Turning to `CC(=O)[O-].CC(=O)[O-].[Hg+2]`, the figures for the Potency in test [1] and in test [2] were 8.63 µM (active) and 10.9 µM (active), respectively.

`CCOC(=O)N(C)C(=O)CSP(=S)(OCC)OCC`: the Potency result in test [1] and in test [2] was “inactive” each time.

`CC(C)(C)OOC(C)(C)C`: the Potency result in test [1] and in test [2] was “inactive” each time.

Turning to `Cc1cccc(N=Nc2ccc(N(C)C)cc2)c1`, the Potency result in test [1] and in test [2] was “inactive” in each case.

On to `COc1cccc(C(=O)NN(C(=O)c2cc(C)cc(C)c2)C(C)(C)C)c1C`, for which the Potency entry in test [1] and in test [2] was “inactive” throughout.

Turning to `CC[N+]1(CC)CCC(OC(=O)C(O)(c2ccccc2)c2ccccc2)C1` (configuration not stated), the Potency entry in test [1] and in test [2] was “inactive” in each case.

Regarding `O=C1C=CC(=O)C=C1`, the Potency result in test [1] and in test [2] was “inactive” each time.

Regarding `C=CC(=O)OC`, the Potency entry in test [1] and in test [2] was “inactive” each time.

On to `Clc1cc2c(cc1Cl)Oc1cc(Cl)c(Cl)cc1O2`, for which the viability change, negative = cytotoxic in test [1] was 7.14% [at 0.349 µM]. Moreover, the activity change, negative = cytotoxicity in test [2] was 1.6% [at 0.349 µM].

For the compound `Nc1cc(Cl)cc(C(=O)O)c1Cl`, the Potency entry in test [1] and in test [2] was “inactive” in each case.

As to `BrC(Br)C(Br)(Br)Br`, the Potency entry in test [1] and in test [2] was “inactive” each time.

Consider `CCOc1nc(C(Cl)(Cl)Cl)ns1`, for which the Potency entry in test [1] and in test [2] was “inactive” in each case.

Regarding `Nc1ccc(-c2ccccc2)cc1`, the Potency result in test [1] and in test [2] was “inactive” throughout.

As to `N#CS`, the Potency result in test [1] and in test [2] was “inactive” each time.

As to `CC1(C)[C@H](C(=O)O[C@H](C#N)c2cccc(Oc3ccccc3)c2)[C@@H]1/C=C(\Cl)C(F)(F)F`, the Potency entry in test [1] and in test [2] was “inactive” each time.

Consider `CC(C)(C)c1ccc(CCOc2ncnc3ccccc23)cc1`, for which the Potency result in test [1] and in test [2] was “inactive” throughout.

As to `CCN[C@@H](C)Cc1ccccc1`, the Potency result in test [1] and in test [2] was “inactive” in each case.

`NC(=O)CI`: the Potency entry in test [1] and in test [2] was “inactive” each time.

For `S=c1[nH]c2ccccc2[nH]1`, the Potency entry in test [1] and in test [2] was “inactive” each time.

Turning to `Cc1ccccc1C(=O)Nc1cccc(OC(C)C)c1`, the Potency result in test [1] and in test [2] was “inactive” in each case.

Take `CCCN(CCC)c1c([N+](=O)[O-])cc(C(F)(F)F)cc1[N+](=O)[O-]`: the Potency result in test [1] and in test [2] was “inactive” throughout.

As for `CC(=O)C=C(C)C`, the Potency entry in test [1] and in test [2] was “inactive” in each case.

As for `Oc1ccc(Cl)c(Cl)c1Cl`, the Potency entry in test [1] and in test [2] was “inactive” throughout.

For the compound `CCCCC(CC)COC(=O)Cl` (configuration not stated), the Potency result in test [1] and in test [2] was “inactive” throughout.

`C[C@@H](N)[C@@H](O)c1ccccc1`: the Potency entry in test [1] and in test [2] was “inactive” each time.

For `CCc1ccc(C(=O)NN(C(=O)c2cc(C)cc(C)c2)C(C)(C)C)cc1`, the Potency entry in test [1] and in test [2] was “inactive” throughout.

In the case of `COP(=O)(OC)Oc1ccc([N+](=O)[O-])cc1`, the Potency result in test [1] and in test [2] was “inactive” each time.

Take `COc1cc(Cl)c(OC)cc1Cl`: the Potency entry in test [1] and in test [2] was “inactive” throughout.

As to `CCC(C)(C)O`, the Potency result in test [1] and in test [2] was “inactive” throughout.

In the case of `Oc1ccc(I)cc1`, the Potency result in test [1] and in test [2] was “inactive” in each case.

Turning to `CCC1(c2cccc(O)c2)CCCCN(C)C1` (configuration not stated), the Potency result in test [1] and in test [2] was “inactive” throughout.

Take `Nc1cc(Cl)ccc1Cl`: the Potency result in test [1] and in test [2] was “inactive” each time.

On to `CCOC(=O)CC(=O)CCl`, for which the Potency result in test [1] and in test [2] was “inactive” in each case.

Turning to `C=CCCC#N`, the Potency result in test [1] and in test [2] was “inactive” each time.

Consider `COC(=O)COc1ccc(Cl)cc1Cl`, for which the Potency entry in test [1] and in test [2] was “inactive” each time.

Take `COC1=CC(=O)O[C@@H](/C=C/c2ccc3c(c2)OCO3)C1`: the Potency entry in test [1] and in test [2] was “inactive” in each case.

Regarding `CN1C(=O)CCS(=O)(=O)C1c1ccc(Cl)cc1` (configuration not stated), the Potency result in test [1] and in test [2] was “inactive” in each case.

For `CN(C)CCO`, the Potency entry in test [1] and in test [2] was “inactive” each time.

As for `C[C@]12C/C(=C/O)C(=O)C[C@@H]1CC[C@@H]1[C@@H]2CC[C@@]2(C)[C@H]1CC[C@]2(C)O`, the Potency entry in test [1] and in test [2] was “inactive” each time.

On to `CN(C)C1CSSSC1`, for which the Potency result in test [1] and in test [2] was “inactive” throughout.

For `OC(c1ccccc1)(c1ccccc1)C1CCNCC1`, the Potency entry in test [1] and in test [2] was “inactive” throughout.

On to `Clc1ccccc1N1CCNCC1`, for which the Potency entry in test [1] and in test [2] was “inactive” throughout.

For the compound `CCN(CC)C(=O)SCc1ccc(Cl)cc1`, the Potency entry in test [1] and in test [2] was “inactive” throughout.
